# Data: publication PMC7862700, “An all-to-all approach to the identification of sequence-specific readers for epigenetic DNA modifications on cytosine”
# Columns and labels:
# Test in all cases: DAPPL (digital affinity profiling via proximity ligation, sequencing); 10 mM Tris-HCl pH 7.5, 50 mM NaCl, 1 mM DTT, 4% glycerol, room temperature, 30 min; GST-TFs on glutathione beads, 16-mer random dsDNA library, 0.1% formaldehyde crosslink after washing; high values mean tight binding
# FLI1 = target: T1, FLI1 (Homo sapiens, UniProt Q01543 1-452); conditions: protein: recombinant; tags: N-terminal GST; dsDNA, one strand shown
# T1 sequence: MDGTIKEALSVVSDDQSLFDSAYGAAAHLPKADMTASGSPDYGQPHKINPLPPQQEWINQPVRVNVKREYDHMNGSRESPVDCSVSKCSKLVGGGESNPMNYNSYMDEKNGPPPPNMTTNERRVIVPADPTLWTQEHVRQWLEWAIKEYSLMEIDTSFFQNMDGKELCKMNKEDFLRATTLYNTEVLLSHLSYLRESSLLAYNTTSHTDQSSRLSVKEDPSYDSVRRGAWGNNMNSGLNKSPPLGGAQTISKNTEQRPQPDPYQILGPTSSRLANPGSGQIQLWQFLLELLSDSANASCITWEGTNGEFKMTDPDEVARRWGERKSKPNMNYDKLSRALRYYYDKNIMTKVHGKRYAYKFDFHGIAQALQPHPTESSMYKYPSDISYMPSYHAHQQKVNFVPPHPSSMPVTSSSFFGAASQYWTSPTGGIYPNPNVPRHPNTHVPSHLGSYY
# How it was run: (§1)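 Each value of binding signal is a hexamer's read frequency for a factor divided by the same hexamer's frequency in the tag-only sample. Barcoded, bead-captured GST fusions of human transcription factors made in yeast were pooled with that sample and incubated with 200 nmole of a random double-stranded 16-mer DNA library in Tris/NaCl/DTT/glycerol buffer at room temperature for 30 min. Washing, 0.1% formaldehyde crosslinking, proximity ligation, PCR and Illumina NextSeq500 sequencing followed.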
# ELK1 = target: T2, ELK1 (Homo sapiens, UniProt P19419 1-428); conditions: protein: recombinant; tags: N-terminal GST; dsDNA, one strand shown
# T2 sequence: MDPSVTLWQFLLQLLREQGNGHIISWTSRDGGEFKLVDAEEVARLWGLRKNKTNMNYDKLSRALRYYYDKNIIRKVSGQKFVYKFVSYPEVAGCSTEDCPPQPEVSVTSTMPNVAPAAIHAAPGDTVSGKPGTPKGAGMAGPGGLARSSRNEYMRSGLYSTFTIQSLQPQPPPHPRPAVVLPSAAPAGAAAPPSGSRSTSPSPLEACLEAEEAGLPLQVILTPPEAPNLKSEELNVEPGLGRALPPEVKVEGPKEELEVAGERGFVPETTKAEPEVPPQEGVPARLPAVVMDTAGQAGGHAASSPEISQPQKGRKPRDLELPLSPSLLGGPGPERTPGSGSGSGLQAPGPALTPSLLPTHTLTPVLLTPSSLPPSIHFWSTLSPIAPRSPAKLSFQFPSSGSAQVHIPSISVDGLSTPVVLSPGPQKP
# How it was run: as §1
# GABPA = target: T3, GABPA (Homo sapiens, UniProt Q06546 1-454); conditions: protein: recombinant; tags: N-terminal GST; dsDNA, one strand shown
# T3 sequence: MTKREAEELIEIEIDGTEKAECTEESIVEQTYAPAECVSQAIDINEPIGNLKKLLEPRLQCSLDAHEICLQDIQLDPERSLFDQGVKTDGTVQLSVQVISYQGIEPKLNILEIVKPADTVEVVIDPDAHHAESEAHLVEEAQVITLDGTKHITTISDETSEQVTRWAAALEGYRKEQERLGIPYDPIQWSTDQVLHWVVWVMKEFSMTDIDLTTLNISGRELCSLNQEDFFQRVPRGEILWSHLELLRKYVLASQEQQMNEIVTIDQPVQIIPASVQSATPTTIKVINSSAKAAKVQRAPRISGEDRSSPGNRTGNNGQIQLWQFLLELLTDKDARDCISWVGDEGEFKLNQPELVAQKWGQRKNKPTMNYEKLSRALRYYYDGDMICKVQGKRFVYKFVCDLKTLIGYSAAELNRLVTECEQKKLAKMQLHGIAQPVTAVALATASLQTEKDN
# How it was run: as §1
# ERG = target: T4, ERG (Homo sapiens, UniProt P11308 1-479); conditions: protein: recombinant; tags: N-terminal GST; dsDNA, one strand shown
# T4 sequence: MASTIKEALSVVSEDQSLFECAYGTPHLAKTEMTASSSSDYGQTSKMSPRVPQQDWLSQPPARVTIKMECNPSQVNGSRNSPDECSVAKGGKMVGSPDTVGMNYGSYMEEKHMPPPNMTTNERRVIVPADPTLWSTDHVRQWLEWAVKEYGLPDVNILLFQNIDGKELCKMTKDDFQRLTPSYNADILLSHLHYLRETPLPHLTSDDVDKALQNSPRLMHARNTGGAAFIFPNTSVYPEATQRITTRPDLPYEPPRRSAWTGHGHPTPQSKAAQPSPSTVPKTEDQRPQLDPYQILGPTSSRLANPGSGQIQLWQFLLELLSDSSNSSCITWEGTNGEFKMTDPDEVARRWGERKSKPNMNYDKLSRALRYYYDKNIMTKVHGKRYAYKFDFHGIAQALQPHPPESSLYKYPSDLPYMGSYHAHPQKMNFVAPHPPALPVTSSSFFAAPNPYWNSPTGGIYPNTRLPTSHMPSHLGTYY
# How it was run: as §1
# ELF1 = ELF1 (Homo sapiens, UniProt P32519 1-619); conditions: protein: recombinant; tags: N-terminal GST; dsDNA, one strand shown
# How it was run: as §1
# EHF = target: T5, EHF (Homo sapiens, UniProt Q9NZC4 1-300); conditions: protein: recombinant; tags: N-terminal GST; dsDNA, one strand shown
# T5 sequence: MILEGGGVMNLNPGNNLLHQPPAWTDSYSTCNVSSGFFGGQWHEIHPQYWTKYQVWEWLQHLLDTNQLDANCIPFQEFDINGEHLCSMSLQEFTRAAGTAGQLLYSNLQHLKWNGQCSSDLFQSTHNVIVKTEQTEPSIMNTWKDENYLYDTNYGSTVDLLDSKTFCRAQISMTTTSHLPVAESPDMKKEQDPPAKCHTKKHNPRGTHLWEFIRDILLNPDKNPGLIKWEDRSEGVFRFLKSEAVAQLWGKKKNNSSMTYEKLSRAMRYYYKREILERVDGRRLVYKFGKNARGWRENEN
# How it was run: as §1
# SPI1 = SPI1 (Homo sapiens, UniProt P17947 1-270); conditions: protein: recombinant; tags: N-terminal GST; dsDNA, one strand shown
# How it was run: as §1
# SPIB = SPIB (Homo sapiens, UniProt Q01892 1-262); conditions: protein: recombinant; tags: N-terminal GST; dsDNA, one strand shown
# How it was run: as §1
# ELK3 = target: T6, ELK3 (Homo sapiens, UniProt P41970 1-407); conditions: protein: recombinant; tags: N-terminal GST; dsDNA, one strand shown
# T6 sequence: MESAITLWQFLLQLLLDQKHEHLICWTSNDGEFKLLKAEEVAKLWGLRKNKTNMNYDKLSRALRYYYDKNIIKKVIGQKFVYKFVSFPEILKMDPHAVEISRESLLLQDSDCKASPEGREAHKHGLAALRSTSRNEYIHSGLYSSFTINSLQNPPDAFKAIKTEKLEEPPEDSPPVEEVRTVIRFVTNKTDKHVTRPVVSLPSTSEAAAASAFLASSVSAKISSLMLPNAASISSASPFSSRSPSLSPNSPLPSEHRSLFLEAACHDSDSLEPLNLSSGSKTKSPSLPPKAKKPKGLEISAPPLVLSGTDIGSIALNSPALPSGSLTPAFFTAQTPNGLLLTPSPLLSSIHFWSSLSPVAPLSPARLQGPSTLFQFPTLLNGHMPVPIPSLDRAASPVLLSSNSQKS
# How it was run: as §1
# FEV = target: T7, FEV (Homo sapiens, UniProt Q99581 1-238); conditions: protein: recombinant; tags: N-terminal GST; dsDNA, one strand shown
# T7 sequence: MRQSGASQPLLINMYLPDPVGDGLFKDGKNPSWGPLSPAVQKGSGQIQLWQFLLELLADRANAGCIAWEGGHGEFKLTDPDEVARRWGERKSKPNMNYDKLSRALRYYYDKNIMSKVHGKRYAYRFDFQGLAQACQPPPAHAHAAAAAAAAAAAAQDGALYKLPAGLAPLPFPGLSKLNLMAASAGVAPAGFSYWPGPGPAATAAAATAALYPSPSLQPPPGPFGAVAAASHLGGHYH
# How it was run: as §1
# ETV5 = ETV5 (Homo sapiens, UniProt P41161 1-510); conditions: protein: recombinant; tags: N-terminal GST; dsDNA, one strand shown
# How it was run: as §1
# HSF1 = HSF1 (Homo sapiens, UniProt Q00613 1-529); conditions: protein: recombinant; tags: N-terminal GST; chain copies: 3; dsDNA, one strand shown
# How it was run: as §1
# SPIC = target: T8, SPIC (Homo sapiens, UniProt Q8N5J4 1-248); conditions: protein: recombinant; tags: N-terminal GST; dsDNA, one strand shown
# T8 sequence: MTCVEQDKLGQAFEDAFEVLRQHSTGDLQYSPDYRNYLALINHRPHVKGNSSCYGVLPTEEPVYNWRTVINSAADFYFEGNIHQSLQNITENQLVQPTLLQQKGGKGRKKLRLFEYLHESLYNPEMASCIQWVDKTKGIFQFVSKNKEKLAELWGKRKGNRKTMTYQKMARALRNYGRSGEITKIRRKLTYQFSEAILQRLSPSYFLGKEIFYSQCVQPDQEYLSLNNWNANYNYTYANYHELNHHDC
# How it was run: as §1
# ELF4 = ELF4 (Homo sapiens, UniProt Q99607 1-663); conditions: protein: recombinant; tags: N-terminal GST; dsDNA, one strand shown
# How it was run: as §1
# ELK4 = target: T9, ELK4 (Homo sapiens, UniProt P28324-2 1-405); conditions: protein: recombinant; tags: N-terminal GST; dsDNA, one strand shown
# T9 sequence: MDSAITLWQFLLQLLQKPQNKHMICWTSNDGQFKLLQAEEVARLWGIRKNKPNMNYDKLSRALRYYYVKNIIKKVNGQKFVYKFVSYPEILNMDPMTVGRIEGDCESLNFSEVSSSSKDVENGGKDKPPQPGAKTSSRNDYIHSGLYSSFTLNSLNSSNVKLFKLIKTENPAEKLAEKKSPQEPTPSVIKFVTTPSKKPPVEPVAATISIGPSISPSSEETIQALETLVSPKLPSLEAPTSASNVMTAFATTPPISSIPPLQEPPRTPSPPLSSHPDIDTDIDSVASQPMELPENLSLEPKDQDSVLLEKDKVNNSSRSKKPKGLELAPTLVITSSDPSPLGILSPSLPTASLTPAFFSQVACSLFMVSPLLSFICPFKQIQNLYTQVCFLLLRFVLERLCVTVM
# How it was run: as §1
# ETV2 = target: T10, ETV2 (Homo sapiens, UniProt O00321 1-342); conditions: protein: recombinant; tags: N-terminal GST; dsDNA, one strand shown
# T10 sequence: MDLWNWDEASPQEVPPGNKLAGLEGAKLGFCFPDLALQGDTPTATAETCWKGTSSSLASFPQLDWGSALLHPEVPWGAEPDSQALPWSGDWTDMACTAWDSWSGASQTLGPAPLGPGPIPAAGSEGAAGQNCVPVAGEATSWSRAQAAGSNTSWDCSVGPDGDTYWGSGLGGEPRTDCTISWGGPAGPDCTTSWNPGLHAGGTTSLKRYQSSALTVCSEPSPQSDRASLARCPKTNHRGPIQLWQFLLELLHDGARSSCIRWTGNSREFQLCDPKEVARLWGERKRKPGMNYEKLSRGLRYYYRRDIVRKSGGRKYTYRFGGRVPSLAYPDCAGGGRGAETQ
# How it was run: as §1
# ELF3 = target: T11, ELF3 (Homo sapiens, UniProt P78545 1-371); conditions: protein: recombinant; tags: N-terminal GST; dsDNA, one strand shown
# T11 sequence: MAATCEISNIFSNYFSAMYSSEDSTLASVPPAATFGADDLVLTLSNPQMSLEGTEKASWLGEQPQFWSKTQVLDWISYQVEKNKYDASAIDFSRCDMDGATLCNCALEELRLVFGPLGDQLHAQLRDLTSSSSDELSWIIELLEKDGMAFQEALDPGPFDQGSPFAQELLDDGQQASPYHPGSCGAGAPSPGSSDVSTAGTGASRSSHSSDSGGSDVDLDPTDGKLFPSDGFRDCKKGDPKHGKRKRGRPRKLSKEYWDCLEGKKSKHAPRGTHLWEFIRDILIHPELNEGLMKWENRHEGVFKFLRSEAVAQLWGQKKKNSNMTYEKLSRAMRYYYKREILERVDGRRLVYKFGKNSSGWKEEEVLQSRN
# How it was run: as §1
# CRX = CRX (Homo sapiens, UniProt O43186 1-299); conditions: protein: recombinant; tags: N-terminal GST; dsDNA, one strand shown
# How it was run: as §1
# ETV1 = ETV1 (Homo sapiens, UniProt P50549 1-477); conditions: protein: recombinant; tags: N-terminal GST; dsDNA, one strand shown
# How it was run: as §1
# Sequence of HSF1 (Q00613 whole entry): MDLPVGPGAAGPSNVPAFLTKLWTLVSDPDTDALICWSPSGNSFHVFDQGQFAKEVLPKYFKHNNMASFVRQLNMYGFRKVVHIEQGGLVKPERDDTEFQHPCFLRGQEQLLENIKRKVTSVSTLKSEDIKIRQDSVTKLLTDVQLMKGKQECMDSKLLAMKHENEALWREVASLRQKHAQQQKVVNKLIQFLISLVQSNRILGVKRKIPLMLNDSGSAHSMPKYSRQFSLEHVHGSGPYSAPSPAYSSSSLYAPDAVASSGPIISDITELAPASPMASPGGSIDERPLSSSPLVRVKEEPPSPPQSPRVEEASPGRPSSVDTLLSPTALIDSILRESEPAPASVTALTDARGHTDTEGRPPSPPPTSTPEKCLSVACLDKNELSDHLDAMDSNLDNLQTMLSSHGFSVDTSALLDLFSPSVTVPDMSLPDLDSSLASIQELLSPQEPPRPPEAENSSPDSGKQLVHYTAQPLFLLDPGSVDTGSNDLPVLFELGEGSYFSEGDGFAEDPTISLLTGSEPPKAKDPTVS
# Sequence of ELF1 (P32519 whole entry): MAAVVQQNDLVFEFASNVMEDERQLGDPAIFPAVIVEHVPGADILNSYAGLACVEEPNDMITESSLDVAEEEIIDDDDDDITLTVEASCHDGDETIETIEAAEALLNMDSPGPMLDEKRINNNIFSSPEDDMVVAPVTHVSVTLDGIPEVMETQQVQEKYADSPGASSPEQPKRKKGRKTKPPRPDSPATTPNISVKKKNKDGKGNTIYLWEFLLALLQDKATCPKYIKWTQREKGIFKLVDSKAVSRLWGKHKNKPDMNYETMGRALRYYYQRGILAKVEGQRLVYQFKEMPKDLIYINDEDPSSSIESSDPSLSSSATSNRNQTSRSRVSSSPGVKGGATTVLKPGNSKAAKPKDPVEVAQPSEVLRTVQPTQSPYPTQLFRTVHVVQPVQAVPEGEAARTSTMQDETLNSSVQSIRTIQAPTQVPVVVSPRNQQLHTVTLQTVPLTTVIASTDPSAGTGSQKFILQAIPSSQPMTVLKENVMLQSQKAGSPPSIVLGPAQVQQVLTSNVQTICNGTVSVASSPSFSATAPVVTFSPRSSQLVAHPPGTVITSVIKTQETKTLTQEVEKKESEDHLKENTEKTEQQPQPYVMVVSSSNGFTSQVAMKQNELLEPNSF
# Sequence of ETV5 (P41161 whole entry): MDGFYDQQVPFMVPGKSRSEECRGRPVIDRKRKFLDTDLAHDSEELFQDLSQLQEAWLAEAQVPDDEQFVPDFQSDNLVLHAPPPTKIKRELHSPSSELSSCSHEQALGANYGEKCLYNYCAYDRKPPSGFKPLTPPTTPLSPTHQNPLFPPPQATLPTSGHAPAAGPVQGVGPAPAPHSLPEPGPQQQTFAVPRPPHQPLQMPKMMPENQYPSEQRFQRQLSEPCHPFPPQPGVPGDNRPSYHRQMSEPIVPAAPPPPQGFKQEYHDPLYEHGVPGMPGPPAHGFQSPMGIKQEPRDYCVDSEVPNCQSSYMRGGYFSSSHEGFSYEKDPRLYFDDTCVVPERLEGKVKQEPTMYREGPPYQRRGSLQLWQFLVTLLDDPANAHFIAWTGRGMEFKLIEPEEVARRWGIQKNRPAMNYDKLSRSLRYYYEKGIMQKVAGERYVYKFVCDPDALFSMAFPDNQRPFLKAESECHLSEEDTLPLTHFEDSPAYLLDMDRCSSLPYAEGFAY
# Sequence of ELF4 (Q99607 whole entry): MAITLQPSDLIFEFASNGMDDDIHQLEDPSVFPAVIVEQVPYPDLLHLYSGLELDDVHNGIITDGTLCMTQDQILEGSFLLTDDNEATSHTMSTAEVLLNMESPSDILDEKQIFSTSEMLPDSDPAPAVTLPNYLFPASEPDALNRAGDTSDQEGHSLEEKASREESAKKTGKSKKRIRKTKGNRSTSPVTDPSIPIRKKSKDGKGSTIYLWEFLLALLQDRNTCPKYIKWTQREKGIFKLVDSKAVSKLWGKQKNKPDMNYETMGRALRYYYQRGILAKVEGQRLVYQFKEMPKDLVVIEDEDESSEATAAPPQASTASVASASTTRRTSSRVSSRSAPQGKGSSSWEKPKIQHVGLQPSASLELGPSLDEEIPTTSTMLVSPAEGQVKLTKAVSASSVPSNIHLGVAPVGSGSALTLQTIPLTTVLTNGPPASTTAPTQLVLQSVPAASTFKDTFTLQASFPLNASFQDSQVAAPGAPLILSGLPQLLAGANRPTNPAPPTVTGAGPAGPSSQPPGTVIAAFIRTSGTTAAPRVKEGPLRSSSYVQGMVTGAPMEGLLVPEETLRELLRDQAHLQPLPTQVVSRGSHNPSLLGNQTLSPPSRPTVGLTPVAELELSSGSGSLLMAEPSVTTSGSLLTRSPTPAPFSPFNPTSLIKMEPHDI
# Sequence of SPIB (Q01892 whole entry): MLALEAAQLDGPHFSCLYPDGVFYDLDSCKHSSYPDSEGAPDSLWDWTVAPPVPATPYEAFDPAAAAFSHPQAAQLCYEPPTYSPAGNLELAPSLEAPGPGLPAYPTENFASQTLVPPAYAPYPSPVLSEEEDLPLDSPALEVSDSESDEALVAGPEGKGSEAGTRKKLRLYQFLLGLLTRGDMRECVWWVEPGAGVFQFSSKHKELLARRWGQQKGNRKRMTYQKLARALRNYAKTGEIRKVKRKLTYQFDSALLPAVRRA
# Sequence of CRX (O43186 whole entry): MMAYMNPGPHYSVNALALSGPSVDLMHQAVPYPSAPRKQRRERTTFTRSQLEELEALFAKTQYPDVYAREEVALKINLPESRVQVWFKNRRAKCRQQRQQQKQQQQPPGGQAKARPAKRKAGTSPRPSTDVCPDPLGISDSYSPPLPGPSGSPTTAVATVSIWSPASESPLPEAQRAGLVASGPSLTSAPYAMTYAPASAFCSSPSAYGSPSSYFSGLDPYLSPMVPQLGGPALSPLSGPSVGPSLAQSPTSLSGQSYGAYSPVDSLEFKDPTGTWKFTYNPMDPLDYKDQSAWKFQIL
# Sequence of ETV1 (P50549 whole entry): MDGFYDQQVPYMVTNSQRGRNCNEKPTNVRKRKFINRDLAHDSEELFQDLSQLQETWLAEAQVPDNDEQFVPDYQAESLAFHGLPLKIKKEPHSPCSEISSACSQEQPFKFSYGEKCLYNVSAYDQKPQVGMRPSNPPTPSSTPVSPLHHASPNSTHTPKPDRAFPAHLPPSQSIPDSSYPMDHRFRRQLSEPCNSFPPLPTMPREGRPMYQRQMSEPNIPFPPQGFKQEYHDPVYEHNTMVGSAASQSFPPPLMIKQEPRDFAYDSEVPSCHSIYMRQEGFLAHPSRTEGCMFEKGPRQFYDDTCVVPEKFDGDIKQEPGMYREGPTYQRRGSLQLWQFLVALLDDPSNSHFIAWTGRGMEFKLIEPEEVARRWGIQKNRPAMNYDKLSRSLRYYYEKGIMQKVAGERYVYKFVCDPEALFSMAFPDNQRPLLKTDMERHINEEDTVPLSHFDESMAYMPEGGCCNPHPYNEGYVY
sequence,measurement,setting,value
ATTGTA,binding signal,FLI1,"1.22 fold enrichment (6-mer frequency, TF over GST control)"
same,binding signal,ELK1,"1.33 fold enrichment (6-mer frequency, TF over GST control)"
same,binding signal,GABPA,"1.17 fold enrichment (6-mer frequency, TF over GST control)"
same,binding signal,ERG,"1.19 fold enrichment (6-mer frequency, TF over GST control)"
same,binding signal,ELF1,"1.24 fold enrichment (6-mer frequency, TF over GST control)"
same,binding signal,EHF,"1.22 fold enrichment (6-mer frequency, TF over GST control)"
same,binding signal,SPI1,"1.09 fold enrichment (6-mer frequency, TF over GST control)"
same,binding signal,SPIB,"1.24 fold enrichment (6-mer frequency, TF over GST control)"
same,binding signal,ELK3,"1.27 fold enrichment (6-mer frequency, TF over GST control)"
same,binding signal,FEV,"1.19 fold enrichment (6-mer frequency, TF over GST control)"
same,binding signal,ETV5,"1.19 fold enrichment (6-mer frequency, TF over GST control)"
same,binding signal,HSF1,"1.16 fold enrichment (6-mer frequency, TF over GST control)"
same,binding signal,SPIC,"1.18 fold enrichment (6-mer frequency, TF over GST control)"
same,binding signal,ELF4,"1.24 fold enrichment (6-mer frequency, TF over GST control)"
same,binding signal,ELK4,"1.21 fold enrichment (6-mer frequency, TF over GST control)"
same,binding signal,ETV2,"1.29 fold enrichment (6-mer frequency, TF over GST control)"
same,binding signal,ELF3,"1.17 fold enrichment (6-mer frequency, TF over GST control)"
same,binding signal,CRX,"1.28 fold enrichment (6-mer frequency, TF over GST control)"
same,binding signal,ETV1,"1.21 fold enrichment (6-mer frequency, TF over GST control)"
